The results in this text go back to the supplement of paper PMC12350171.

Where a name gives a salt, the structure may show the parent alone.

The assay deals with Haemophilus parainfluenzae. The assay is described as follows: growth AUC normalised to DMSO control (fraction of control); higher = less growth inhibition, active = hit call of the paper. Conditions: 20 µM;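 active = AUC significantly below DMSO controls by Student t-fit with adjusted P under 0.01; inactive = not significantly reduced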. In outline:
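Hemin and NAD were added to the medium for Haemophilus parainfluenzae. All pathogens, after two anaerobic passages, were inoculated at a starting OD578 of 0.01 into pre-reduced mGAM plates with 20 μM compound and 1% DMSO under breathable seals, and OD578 was read hourly for 24 h in three biological replicates. AUC of each growth curve was obtained with the trapezoidal rule up to the exponential-to-stationary transition and normalised to DMSO controls from the same plate.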
Turning to `C[C@@H]1C[C@H]2[C@@H]3CCC4=CC(=O)C=C[C@]4(C)[C@@]3(Cl)[C@@H](O)C[C@]2(C)[C@@]1(OC(=O)c1ccco1)C(=O)CCl` [Mometasone furoate], the “growth AUC normalised to DMSO control” value is 1.05 (inactive). The same measure for `COc1cc2nc(N3CCN(C(=O)c4ccco4)CC3)nc(N)c2cc1OC` [Prazosin hydrochloride]: 0.981 (inactive); for `Cn1c(=O)c2c(ncn2CC2OCCO2)n(C)c1=O` [Doxofylline]: 1.02 (inactive); for `CC[N+](CC)(CC(=O)Nc1c(C)cccc1C)Cc1ccccc1` [Denatonium benzoate]: 1.05 (inactive). With `CC(C)[C@H](N)C(=O)OCCOCn1cnc2c(=O)nc(N)[nH]c21` [Valacyclovir hydrochloride] the figure was 0.99 (inactive); with `C=CCN1CCCC1CNC(=O)c1cc2nn[nH]c2cc1OC` (stereo unspecified) [Alizapride hydrochloride], 1 (inactive). For the compound `O=C1NCN(c2ccccc2)C12CCN(CCCC(c1ccc(F)cc1)c1ccc(F)cc1)CC2` [Fluspirilene], the “growth AUC normalised to DMSO control” value is 1.05 (inactive).

With `CCc1cccc(CC)c1NC(=O)CN(CC(=O)O)CC(=O)O` [Etifenin], the “growth AUC normalised to DMSO control” value is 1.01 (inactive). Take `CN1CCN(CCCN2c3ccccc3Sc3ccc(S(=O)(=O)N(C)C)cc32)CC1` [Thioproperazine dimesylate]: the “growth AUC normalised to DMSO control” value is 1.01 (inactive). The same measure for `OCC(O)CN1CCN(c2ccccc2)CC1` (stereo unspecified) [Dropropizine]: 1.07 (inactive); for `COc1ccc(C(=O)NCc2cccnc2)cc1C(=O)NCc1cccnc1` [Picotamide monohydrate]: 0.997 (inactive).
